This passage reports growth results from PubChem BioAssay (NCI).

The panel holds about 83,000 compounds, 20% with a hit somewhere; the sample as a whole holds those more often.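 How to read the values: 0–100, growth inhibition (40 = 60% inhibited); 0, no net growth; -100 to 0, cell death (-40 = 40% of starting cells died; -100 = all dead).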 Values without a mark were called inactive. The source made the active and inactive calls. Rule for the calls: active = growth percent below 10; inactive = the rest.

Test systems include K-562 leukemia; MALME-3M melanoma; MDA-MB-231 breast; SF-268 CNS; SF-295 CNS; SF-539 CNS; UACC-257 melanoma; M14 melanoma; HCT-15 colon; HT29 colon; SNB-75 CNS; SNB-19 CNS; U251 CNS; PC-3 prostate; SK-MEL-5 melanoma; UACC-62 melanoma; LOX IMVI melanoma; SK-MEL-28 melanoma; SK-MEL-2 melanoma; RXF 393 renal.
Test in all cases: NCI-60 one-dose screen, 48 h (100 = growth as untreated, 0 = no growth, -100 = all killed)
Settings in all cases: 10 µM

On to `COc1ccc2nc3ccccc3c(NCCNCC(C)O)c2c1` (stereo not given), for which the growth in the assay with K-562 leukemia is 9.22% (active); in the assay on MALME-3M melanoma it was -13.7% (active); in the assay with MDA-MB-231 breast it was -28.2% (active); in the assay with SF-268 CNS it was 8.57% (active); in the assay with SF-295 CNS, 7.81% (active); in the assay on SF-539 CNS, 6.66% (active). In addition, the growth in the assay on UACC-257 melanoma was 7.95% (active); in the assay on M14 melanoma, 11.3%; in the assay on HCT-15 colon it was 23.1%; with HT29 colon, 1.38% (active); in the assay with SNB-75 CNS, 28.1%; in the assay on SNB-19 CNS, 0.0735% (active). The growth in the assay on U251 CNS is 1.29% (active); in the assay with PC-3 prostate it was 4.7% (active); in the assay on SK-MEL-5 melanoma, 10.3%; with UACC-62 melanoma, -59.9% (active); in the assay on LOX IMVI melanoma, -47.1% (active); in the assay on SK-MEL-28 melanoma, 8.18% (active). Also, the growth in the assay on SK-MEL-2 melanoma is -21.8% (active).

For `CCCCCCCCCCCCC1C/C=C\CCCC(=O)O1` (stereo not given), the growth was 101% in the assay with K-562 leukemia; 107% in the assay with MALME-3M melanoma; 119% in the assay with MDA-MB-231 breast; 103% with SF-268 CNS; 103% in the assay with SF-295 CNS; 107% in the assay with SF-539 CNS. In addition, the growth in the assay on UACC-257 melanoma is 118%; in the assay with M14 melanoma it was 100%; in the assay with HCT-15 colon, 97.2%; with HT29 colon, 107%; with SNB-75 CNS, 102%; in the assay with SNB-19 CNS, 110%. Further, the growth in the assay on U251 CNS is 109%; in the assay with PC-3 prostate, 112%; in the assay with SK-MEL-5 melanoma it was 109%; in the assay with UACC-62 melanoma it was 108%; in the assay on LOX IMVI melanoma, 113%; with SK-MEL-28 melanoma, 126%. Moreover, the growth in the assay with SK-MEL-2 melanoma was 111%.

For `COc1cc(/C=C2\Oc3cc(OCC(=O)c4ccccc4)ccc3C2=O)cc(OC)c1OC`, the growth is 105% in the assay with K-562 leukemia; 114% in the assay with MALME-3M melanoma; 95.6% in the assay on MDA-MB-231 breast; 105% in the assay with SF-268 CNS; 91.5% in the assay on SF-295 CNS; 121% in the assay with SF-539 CNS. The growth was 132% with UACC-257 melanoma; 125% with M14 melanoma; 103% with HCT-15 colon; 112% with HT29 colon; 104% in the assay with SNB-75 CNS; 118% with SNB-19 CNS. The growth with U251 CNS was 90.1%; in the assay on PC-3 prostate, 85.2%; in the assay on SK-MEL-5 melanoma, 98.7%; in the assay with UACC-62 melanoma it was 96.7%; in the assay with LOX IMVI melanoma, 98.5%; with SK-MEL-28 melanoma, 108%. Also, in the assay with SK-MEL-2 melanoma, the growth is 122%.

Regarding `COc1cc(Cc2cc(-c3ccc(Cl)cc3)n[nH]c2=O)ccc1O`, the growth with K-562 leukemia was 78.5%; with MALME-3M melanoma, 108%; in the assay with MDA-MB-231 breast, 100%; with SF-268 CNS, 93.2%; in the assay on SF-295 CNS, 124%; with SF-539 CNS it was 98.4%. For the same compound, the growth was 128% in the assay with UACC-257 melanoma; 108% in the assay on M14 melanoma; 104% in the assay on HCT-15 colon; 110% in the assay on HT29 colon; 70.8% in the assay with SNB-75 CNS; 86.2% with SNB-19 CNS. The growth is 108% in the assay with U251 CNS; 105% in the assay on PC-3 prostate; 80.7% with SK-MEL-5 melanoma; 96.4% in the assay with UACC-62 melanoma; 115% in the assay with LOX IMVI melanoma; 122% with SK-MEL-28 melanoma. The growth with SK-MEL-2 melanoma was 117%.

`COc1ccc2c(c1)N(CCO)C1=C(C(=O)OC1)C2c1ccccc1` (stereo not given): the growth with K-562 leukemia is 16.3%; with MDA-MB-231 breast, 63.4%; in the assay on RXF 393 renal, 2.16% (active); with SF-268 CNS, 51.2%; in the assay with SF-295 CNS, -11.6% (active); with SF-539 CNS it was 2.74% (active). For the same compound, the growth with UACC-257 melanoma was 55%; in the assay on M14 melanoma, 7.89% (active); with HCT-15 colon it was 22.4%; in the assay with HT29 colon it was 1.72% (active); with SNB-75 CNS, 14.6%; in the assay on SNB-19 CNS, 41.1%. For the same compound, the growth in the assay on U251 CNS was 20.9%; in the assay with PC-3 prostate, 27.1%; in the assay with SK-MEL-5 melanoma, 9.35% (active); with UACC-62 melanoma, 20.1%; in the assay with LOX IMVI melanoma it was 43.3%; with SK-MEL-28 melanoma, 53.7%.

On to `O=C1OCC2=C1C(c1cccc(Cl)c1)c1cc3c(cc1N2CCO)OCCO3` (stereo not given), for which the growth with K-562 leukemia is 17.5%; in the assay on MDA-MB-231 breast, -3.22% (active); with RXF 393 renal, 33.9%; with SF-268 CNS it was 23.1%; in the assay with SF-295 CNS it was -16.5% (active); with SF-539 CNS, -3.57% (active). In addition, the growth in the assay with UACC-257 melanoma is 44.6%; with M14 melanoma, 12.9%; in the assay on HCT-15 colon it was 8.81% (active); in the assay on HT29 colon, 2.11% (active); in the assay with SNB-75 CNS, 29.2%; in the assay on SNB-19 CNS, 37.4%. The growth with U251 CNS is 0.324% (active); in the assay with PC-3 prostate, 21.3%; with SK-MEL-5 melanoma, -8.57% (active); in the assay with UACC-62 melanoma, 27.9%; with LOX IMVI melanoma, 22.2%; in the assay on SK-MEL-28 melanoma it was 57.7%.

For the compound `CCCCCCCCCCCC[n+]1ccc(C(N)=O)cc1`, the growth is 7.8% (active) in the assay with K-562 leukemia; 28.4% in the assay with MDA-MB-231 breast; -23.4% (active) in the assay with RXF 393 renal; 22.1% with SF-268 CNS; 33.6% in the assay with SF-295 CNS; 8.16% (active) with SF-539 CNS. Moreover, the growth with UACC-257 melanoma is 29.6%; with M14 melanoma it was 10.8%; with HCT-15 colon, 87.3%; in the assay on HT29 colon, 5.01% (active); with SNB-75 CNS, -4.25% (active); in the assay on SNB-19 CNS it was 18.6%. Further, the growth in the assay with U251 CNS was -3.1% (active); in the assay with PC-3 prostate it was -18.2% (active); with SK-MEL-5 melanoma, -6.99% (active); in the assay with UACC-62 melanoma it was 29%; with LOX IMVI melanoma, 25.6%; in the assay with SK-MEL-28 melanoma, 57.8%. Besides, the growth in the assay on SK-MEL-2 melanoma was 30.9%.

For the compound `Clc1cccc(-c2nc(-c3cccs3)no2)c1`, the growth is 102% with K-562 leukemia; 81.4% with MDA-MB-231 breast; 113% with RXF 393 renal; 106% in the assay on SF-268 CNS; 92.2% in the assay on SF-295 CNS; 92.6% with SF-539 CNS. Besides, the growth with UACC-257 melanoma was 110%; in the assay on M14 melanoma, 105%; in the assay with HCT-15 colon it was 47.4%; in the assay on HT29 colon it was 106%; in the assay on SNB-75 CNS, 81.5%; in the assay with SNB-19 CNS, 104%. In addition, the growth in the assay with U251 CNS was 90.3%; with PC-3 prostate, 103%; with SK-MEL-5 melanoma, 90.1%; in the assay with UACC-62 melanoma, 89.8%; in the assay on LOX IMVI melanoma, 93.1%; in the assay on SK-MEL-28 melanoma, 115%. Moreover, the growth in the assay on SK-MEL-2 melanoma is 116%.
